For 4 compounds, outcome and AC50 results are on record in PubChem BioAssay (EPA / NIEHS).

Common to all, as to conditions: mRNA level, 48 h; actives raise or lower the signal
Read-out in assay [1]: Insulin Like Growth Factor 1 (IGF1), IGF1 (gene 3479)
The experiment in a line: LTEA_HepaRG_IGF1: Life Technologies and Expression Analysis (LTEA) Assay for Insulin Like Growth Factor 1 (IGF1) using HepaRG (AID 2283506). In short, it runs like this: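 Endpoint: IGF1 mRNA change by qRT-PCR, housekeeping-normalized, fitted bidirectionally relative to 0.5% DMSO vehicle. Human HepaRG cells were treated 48 h in serum-free induction medium, eight half-log concentrations topping at 100 uM.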

Read-out in assay [2]: Intercellular Adhesion Molecule 1 (ICAM1), ICAM1 (gene 3383)
The experiment in a line: LTEA_HepaRG_ICAM1: Life Technologies and Expression Analysis (LTEA) Assay for Intercellular Adhesion Molecule 1 (ICAM1) using HepaRG (AID 2283507). In short, it runs like this:
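Readout is qRT-PCR mRNA level, normalized to three housekeeping genes and fitted bidirectionally against 0.5% DMSO vehicle. Human HepaRG cultures received compound for 48 h, top concentration 100 uM with half-log dilutions.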

Read-out in assay [3]: Insulin-like growth factor-binding protein 1 (IGFBP1), IGFBP1 (gene 3484)
The experiment in a line: LTEA_HepaRG_IGFBP1: Life Technologies and Expression Analysis (LTEA) Assay for Insulin-like growth factor-binding protein 1 (IGFBP1) using HepaRG (AID 2283508). In short, it runs like this: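 Thawed HepaRG cells are plated for 48 h, switched to serum-free induction medium, then dosed in duplicate for another 48 h (100 uM top, half-log steps). Lysates in RLT go to qRT-PCR, and gain or loss of signal is fitted relative to vehicle.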

Read-out in assay [4]: Interleukin 6 (IL6), IL6 (gene 3569)
The experiment in a line: LTEA_HepaRG_IL6: Life Technologies and Expression Analysis (LTEA) Assay for Interleukin 6 (IL6) using HepaRG (AID 2283509). In short, it runs like this: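 Changes in IL6 mRNA, up or down relative to 0.5% DMSO controls, were derived from concentration-response curves in human HepaRG cells treated for 48 h at up to 100 uM, with ACTB, GAPDH and POLR2A as normalizers.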

Read-out in assay [5]: Interleukin 6 Receptor (IL6R), IL6R (gene 3570)
Description: LTEA_HepaRG_IL6R: Life Technologies and Expression Analysis (LTEA) Assay for Interleukin 6 Receptor (IL6R) using HepaRG (AID 2283510).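 For AC50: differentiated human HepaRG liver cells in serum-free induction medium; TaqMan qRT-PCR signal normalized to ACTB GAPDH and POLR2A housekeeping genes.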 In short, it runs like this: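 In this HepaRG screen, test chemicals act on cells for 48 h at up to 100 uM (eight half-log points, duplicate wells). IL6R expression is quantified by qRT-PCR after normalization to ACTB, GAPDH and POLR2A, with DMSO as baseline.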

Read-out in assay [6]: Potassium channel subfamily K member 1 (KCNK1), KCNK1 (gene 3775)
Description: LTEA_HepaRG_KCNK1: Life Technologies and Expression Analysis (LTEA) Assay for Potassium channel subfamily K member 1 (KCNK1) using HepaRG (AID 2283511). In short, it runs like this:
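Human HepaRG cultures receive test chemicals for 48 h in 0.5% DMSO, top concentration 100 uM with half-log dilutions. Induction or suppression of KCNK1 mRNA relative to DMSO is derived by bidirectional fitting of qRT-PCR data.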

Read-out in assay [7]: Lipase C (LIPC), LIPC (gene 3990)
The experiment in a line: LTEA_HepaRG_LIPC: Life Technologies and Expression Analysis (LTEA) Assay for Lipase C (LIPC) using HepaRG (AID 2283514). In short, it runs like this: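 In this multiplexed gene-expression screen, human HepaRG cultures received test chemicals for 48 h across eight concentrations with 100 uM highest, in duplicate. Values reflect LIPC mRNA induction or suppression versus DMSO vehicle, from normalized qRT-PCR.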

Read-out in assay [8]: Lipoprotein lipase (LPL), LPL (gene 4023)
The experiment in a line: LTEA_HepaRG_LPL: Life Technologies and Expression Analysis (LTEA) Assay for Lipoprotein lipase (LPL) using HepaRG (AID 2283515). In short, it runs like this: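 Concentration-response testing used half-log steps from 100 uM in 0.5% DMSO on human HepaRG cells, 48 h, duplicate wells. Phenobarbital 1 mM served as induction control; LPL mRNA was normalized to ACTB, GAPDH, POLR2A.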

Read-out in assay [9]: MicroRNA 122 (MIR122), gene 406906
Description: LTEA_HepaRG_MIR122: Life Technologies and Expression Analysis (LTEA) Assay for MicroRNA 122 (MIR122) using HepaRG (AID 2283516). Note: the transcript read is the microRNA miR-122. The procedure, abridged:
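Changes in transcript abundance, up or down relative to 0.5% DMSO vehicle, were scored after 48 h chemical treatment of HepaRG cells (maximum 100 uM). Quantification used TaqMan qRT-PCR normalized to housekeeping genes.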

Read-out in assay [10]: matrix metalloproteinase-10 (MMP10), MMP10 (gene 4319)
Description: LTEA_HepaRG_MMP10: Life Technologies and Expression Analysis (LTEA) Assay for matrix metalloproteinase-10 (MMP10) using HepaRG (AID 2283517). In short, it runs like this: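 In differentiated HepaRG cultures kept in 0.5% DMSO, test chemicals act for 48 h over an eight-point range with a top dose of 100 uM. Expression is then quantified by TaqMan RT-PCR against ACTB, GAPDH and POLR2A.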

Read-out in another assay: MYC, MYC (gene 4609)
The experiment in a line: LTEA_HepaRG_MYC: Life Technologies and Expression Analysis (LTEA) Assay for MYC using HepaRG (AID 2283518). In short, it runs like this:
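HepaRG, ~100,000 cells/well, collagen I; 48 h plating; serum-free induction medium; 48 h dosing, duplicate, 100 uM top, half-log, 0.5% DMSO; total RNA → qRT-PCR MYC; gain/loss fit vs DMSO.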

Read-out in assay [11]: matrix metalloproteinase-3 (MMP3), MMP3 (gene 4314)
Description: LTEA_HepaRG_MMP3: Life Technologies and Expression Analysis (LTEA) Assay for matrix metalloproteinase-3 (MMP3) using HepaRG (AID 2283519). The procedure, abridged: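 Human liver HepaRG cultures received chemicals (top concentration 100 uM, 0.5% DMSO) for 48 h in duplicate. MMP3 mRNA induction or loss was then assessed via TaqMan qRT-PCR with housekeeping-gene normalisation.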

Read-out in assay [12]: Paternally Expressed 10 (PEG10), PEG10 (gene 23089)
Description: LTEA_HepaRG_PEG10: Life Technologies and Expression Analysis (LTEA) Assay for Paternally Expressed 10 (PEG10) using HepaRG (AID 2283520).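 For AC50: PEG10 transcript by qRT-PCR normalised to ACTB GAPDH and POLR2A.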 In short, it runs like this: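 After 48 h exposure of differentiated HepaRG cells (0.5% DMSO vehicle, eight concentrations up to 100 uM, duplicates), PEG10 mRNA was measured by TaqMan qRT-PCR. Values were normalised to endogenous control genes and analysed bidirectionally against vehicle.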

Read-out in assay [13]: Protein phosphatase 2A (PPP2R4), PTPA (gene 5524)
The experiment in a line: LTEA_HepaRG_PPP2R4: Life Technologies and Expression Analysis (LTEA) Assay for Protein phosphatase 2A (PPP2R4) using HepaRG (AID 2283522). The procedure, abridged:
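Using HepaRG cultures maintained in 0.5% DMSO, chemicals are tested 48 h at up to 100 uM in duplicate. Induction or suppression of PPP2R4 mRNA, measured by qRT-PCR, is fitted bidirectionally against the vehicle baseline.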

Read-out in assay [14]: Phosphatase and tensin (PTEN), PTEN (gene 5728)
Description: LTEA_HepaRG_PTEN: Life Technologies and Expression Analysis (LTEA) Assay for Phosphatase and tensin (PTEN) using HepaRG (AID 2283523). In short, it runs like this:
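Expression of PTEN is quantified in the human liver line HepaRG following two days of dosing (top concentration 100 uM, half-log dilutions, 0.5% DMSO). Values derive from bidirectional curve fitting relative to DMSO controls.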

Read-out in assay [15]: solute carrier (SLC22A1), SLC22A1 (gene 6580)
Description: LTEA_HepaRG_SLC22A1: Life Technologies and Expression Analysis (LTEA) Assay for solute carrier (SLC22A1) using HepaRG (AID 2283524).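 For AC50: differentiated human HepaRG liver cells in serum-free induction medium; TaqMan qRT-PCR normalized to ACTB GAPDH and POLR2A housekeeping genes.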 In short, it runs like this:
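Transcript induction or suppression of SLC22A1 in human HepaRG cultures is scored after 48 h chemical treatment, with DMSO (0.5%) as baseline for bidirectional fitting. Concentrations span eight half-log points topping at 100 uM.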

Read-out in assay [16]: Pyruvate Dehydrogenase Kinase 4 (PDK4), PDK4 (gene 5166)
Description: LTEA_HepaRG_PDK4: Life Technologies and Expression Analysis (LTEA) Assay for Pyruvate Dehydrogenase Kinase 4 (PDK4) using HepaRG (AID 2283525). The procedure, abridged: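 Eight-point, half-log concentration series (max 100 uM, 0.5% DMSO) applied to differentiated HepaRG cells for 48 h in duplicate. Endpoint: PDK4 mRNA induction or repression by qRT-PCR against DMSO baseline.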

Read-out in assay [17]: Nuclear factor NF-kappa-B p105 subunit (Homo sapiens) (UniProt P19838)
Description: LTEA_HepaRG_NFKB1: Life Technologies and Expression Analysis (LTEA) Assay for Nuclear Factor Kappa B Subunit 1 (NFKB1) using HepaRG (AID 2283521).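 For outcome: differentiated human HepaRG liver cells in serum-free induction medium; TaqMan qRT-PCR transcript normalised to ACTB GAPDH and POLR2A housekeeping genes.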 In short, it runs like this:
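HepaRG, 48 h exposure; 8-pt half-log series from 100 uM in 0.5% DMSO; duplicates. Readout: NFKB1 mRNA by qRT-PCR (Fluidigm arrays), housekeeping-normalized. Gain/loss fit vs DMSO baseline.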

Each structure is given as a SMILES string. Calls of active or inactive are those of the source. Rule for the calls: active = hit-call score of the fitted dose curve at least 0.9, where 1 is the maximum; inactive = score below 0.9.

Chain of Nuclear factor NF-kappa-B p105 subunit (Homo sapiens) (P19838 whole entry, looked up): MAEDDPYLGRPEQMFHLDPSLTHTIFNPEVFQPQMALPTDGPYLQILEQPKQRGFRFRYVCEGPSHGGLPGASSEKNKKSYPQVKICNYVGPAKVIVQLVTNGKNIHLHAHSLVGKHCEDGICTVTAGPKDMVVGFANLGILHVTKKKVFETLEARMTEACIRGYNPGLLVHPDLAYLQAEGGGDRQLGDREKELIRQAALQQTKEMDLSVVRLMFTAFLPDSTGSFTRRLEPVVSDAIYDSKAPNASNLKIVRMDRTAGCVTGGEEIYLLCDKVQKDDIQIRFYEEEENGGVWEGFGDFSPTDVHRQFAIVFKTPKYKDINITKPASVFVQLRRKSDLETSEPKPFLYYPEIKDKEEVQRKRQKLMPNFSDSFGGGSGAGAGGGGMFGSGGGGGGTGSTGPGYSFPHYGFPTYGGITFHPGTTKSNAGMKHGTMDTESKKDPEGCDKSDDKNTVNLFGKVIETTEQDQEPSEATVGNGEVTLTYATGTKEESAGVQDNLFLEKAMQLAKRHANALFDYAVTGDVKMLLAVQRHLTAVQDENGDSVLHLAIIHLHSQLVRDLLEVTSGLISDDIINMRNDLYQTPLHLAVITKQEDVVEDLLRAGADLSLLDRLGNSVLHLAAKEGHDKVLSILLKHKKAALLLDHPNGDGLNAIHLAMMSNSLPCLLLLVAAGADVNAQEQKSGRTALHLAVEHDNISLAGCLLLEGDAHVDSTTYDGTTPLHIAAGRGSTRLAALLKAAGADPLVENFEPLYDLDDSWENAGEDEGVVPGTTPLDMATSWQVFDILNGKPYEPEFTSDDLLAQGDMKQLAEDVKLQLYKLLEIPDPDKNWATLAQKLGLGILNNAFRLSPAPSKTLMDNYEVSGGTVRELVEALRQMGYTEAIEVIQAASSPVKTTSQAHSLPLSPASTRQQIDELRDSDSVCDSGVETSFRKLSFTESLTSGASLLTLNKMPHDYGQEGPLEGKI

Consider `CC(C)CCCCCCOC(=O)c1ccc(C(=O)OCCCCCCC(C)C)c(C(=O)OCCCCCCC(C)C)c1`, for which the outcome in assay [1], in assay [2], in [3], in [4], in assay [5] and in [6] was inactive. The outcome in assay [7] was “inactive”; in assay [8] it was “inactive”; in [9], “inactive”; in assay [10], “inactive”; in the assay with MYC, MYC (gene 4609), “inactive”; in [11], “inactive”. For the same compound, the result in assay [12], in assay [13], in [14], in [15] and in [16] was inactive.
What is called AC50 is the concentration giving half of the maximal activity seen. In the case of `CN(C)c1ccc(Cc2ccc(N(C)C)cc2)cc1`, the AC50 is 79.2 µM (active) in assay [1]; 80.1 µM (active) in [7]; 50 µM (active) in assay [9]; 50 µM (active) in assay [11]; 37.3 µM (active) in assay [12]. In addition, the compound was called inactive in [2], in assay [3], in assay [4], in [5], in [6] and in assay [8]. In addition, the outcome was “inactive” in [10]; “inactive” with MYC, MYC (gene 4609); “inactive” in assay [17]; “inactive” in [13]; “inactive” in assay [14]; “inactive” in assay [15].
With `CCCCCCCCCCCCc1ccccc1`, the compound was called inactive in [1], in assay [2], in assay [3], in assay [4], in assay [5] and in [6]. Besides, the outcome is “inactive” in assay [7]; “inactive” in assay [8]; “inactive” in assay [9]; “inactive” in assay [10]; “inactive” with MYC, MYC (gene 4609); “inactive” in assay [12]. The outcome in [17], in assay [13], in assay [14] and in [15] was inactive.
With `O=C(CCCCCCCCc1cccnc1)N1CCC(C=C(c2ccccc2)c2ccccc2)CC1`, the concentration at half-maximal activity (AC50) in assay [1] is 16.5 µM (active); in [2] it was 16.4 µM (active); in assay [3], 28.5 µM (active); in assay [4], 22.6 µM (active); in assay [5] it was 89.3 µM (active); in assay [6], 50 µM (active). Moreover, the AC50 was 22.4 µM (active) in assay [7]; 12.8 µM (active) in assay [8]; 26.5 µM (active) in assay [9]; 31.8 µM (active) in assay [10]; 27.4 µM (active) with MYC, MYC (gene 4609); 50 µM (active) in [12]. In addition, the values for the AC50 in assay [17], in assay [13] and in [15] were 31.4 µM (active), 11.7 µM (active) and 24.4 µM (active), respectively. Besides, in [14], the compound was classed as inactive.
